Compound activity (PubChem BioAssay)
Rows were chosen to be rich in hits. Some 5.7% of all compounds tested hit in one or more screens of this group.
KB-V1 MDR tox: qHTS assay for MDR1-selective chemotherapeutics: Primary screen using the drug-selected MDR subline cells KB-V1 | KB-V1 MDR cells viability, CellTiter-Glo, 72 h | Potency, µM (titrated, usually from 46.1 µM), usual class: cytotoxic | 400,000 tested, 3.4% active | AID 1347076, 2019; further: nearly all actives have a fitted effect of over 60% in size
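qHTS viability screen in drug-selected KB-V1 MDR cells: 72 h compound treatment at 37 degrees C, ATP luminescence end point.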
KB-3-1 cytotox: qHTS assay for MDR1-selective chemotherapeutics: Primary screen using the parental adenocarcinoma cell KB-3-1; KB-3-1 viability, CellTiter-Glo ATP luminescence, 72 h; 400,000 tested, 1.4% active; AID 1347075, 2019; Potency, µM (doses to about 46.1 µM), actives largely listed as cytotoxic; further: nearly all actives have a fitted effect of over 60% in size
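Here the drug-naive KB-3-1 line serves as comparator for MDR sub-line selectivity; cells received compound titrations, 72 h at 37 °C, then CellTiter-Glo readout.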
HT1080 IDH1KD tx: qHTS for induction of synthetic lethality in tumor cells producing 2HG: qHTS for the HT-1080-IDH1KD cell line; Potency, µM (titrated, usually from 46.1 µM), actives largely listed as cytotoxic; HT-1080 IDH1 knockdown viability, ATP luminescence, 48 h; AID 686971, 2013; 360,000 tested, 2% active
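Knockdown cells (IDH1KD HT-1080) received compounds 2 h after plating at 750 cells/well and were kept 48 h at 37 °C in 5% FBS RPMI. A CellTiter-Glo luminescence read gave % activity for curve fitting.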
HT1080-NT tox: qHTS for induction of synthetic lethality in tumor cells producing 2HG: qHTS for the HT-1080-NT fibrosarcoma cell line; HT-1080-NT fibrosarcoma viability, CellTiter-Glo ATP luminescence, 48 h; Potency, µM (top dose mostly 46.1 µM), hits mostly cytotoxic; 360,000 tested, 1.6% active; AID 686970, 2013;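 further: NT is the 2HG producing partner of a matched IDH1 knockdown line; nearly all actives have a fitted effect of over 55% in size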
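HT-1080-NT; 750 cells/well; 5% FBS RPMI; 48 h compound, 37 degrees C; CellTiter-Glo luminescence; curve fitting and curve-class assignment.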
Of the large screens only hits and unclear results are named; the others gave an inactive call. The call rests on the fitted dose curve; in most records, active means well fitted curve in the direction sought with a large enough effect; inconclusive means small, poorly fitted or top-dose-only effect, or another doubt; inactive means no such curve, though single readings can be large; an effect the other way counts as inactive or inconclusive.

CCOc1ccc2nc(N3CCCC(C(=O)Nc4ccc(Br)c(C)c4)C3)sc2c1 (stereo unspecified)	none (no result: HT1080 IDH1KD tx, HT1080-NT tox)
COC(=O)c1ccc(Nc2cc(C)nc3ccccc23)cc1	KB-V1 MDR tox inconclusive, KB-3-1 cytotox inconclusive, HT1080 IDH1KD tx 21µM, HT1080-NT tox 18µM
O=C(NC(=O)c1ccccc1O)c1ccc(C(F)(F)F)cc1	HT1080 IDH1KD tx 14.6µM, HT1080-NT tox 13µM
CCNC(=S)Nc1ccc(C)c(S(=O)(=O)Nc2ccccc2OC)c1	none
Cc1ccc(S(=O)(=O)N2CCN(C(=O)CSC(=S)N3CCCC3)CC2)c(C)c1	KB-V1 MDR tox inconclusive
O=C1NC(Cc2ccccc2)C(=O)N1Cc1ccccc1 (stereo unspecified)	none
Cc1ccc(Sc2cc(NCCCO)c([N+](=O)[O-])c3nonc23)cc1	none
Cc1cc(O)c(C(c2ccc(F)cc2)N2CCCCC2)c(=O)n1Cc1ccco1 (stereo unspecified)	none (no result: HT1080 IDH1KD tx, HT1080-NT tox)
CC(=O)c1ccc(Oc2nc(C)nc3c2oc2ccccc23)cc1	KB-3-1 cytotox 18.4µM (no result: HT1080 IDH1KD tx, HT1080-NT tox)
CCc1nc(N2CCN(Cc3ccc4c(c3)OCO4)CC2)c2oc3ccccc3c2n1	KB-V1 MDR tox 10µM, KB-3-1 cytotox 20µM, HT1080 IDH1KD tx inconclusive, HT1080-NT tox inconclusive
CC(C)C1Cc2c(sc(NC(=S)NC(=O)c3ccccc3)c2C#N)CO1 (stereo unspecified)	none
CCc1nc2c(OCc3ccc(F)cc3)cccn2c1N(C)C(=O)COc1ccccc1	KB-V1 MDR tox 6.5µM, KB-3-1 cytotox 23µM, HT1080 IDH1KD tx inconclusive, HT1080-NT tox inconclusive
Nc1nc(N)c2c(ccc3nccc32)[nH]1	KB-3-1 cytotox inconclusive, HT1080 IDH1KD tx 4.6µM, HT1080-NT tox 5.8µM
c1ccc2[nH]c(CSc3ncnc4c3oc3ccccc34)nc2c1	KB-V1 MDR tox 4.61µM, KB-3-1 cytotox inconclusive
COc1cccc(OC)c1/C(O)=C(\C#N)c1nc2ccccc2[nH]1	HT1080-NT tox 18µM
N#Cc1ccc(/C=C\c2nccc3c2[nH]c2ccccc23)cc1	HT1080 IDH1KD tx 15µM, HT1080-NT tox 29µM
CCOC(=O)C1(C)C=C(Nc2cccc(C(=O)O)c2)C(=O)N1c1cccc(C(=O)O)c1 (stereo unspecified)	KB-V1 MDR tox inconclusive (no result: HT1080 IDH1KD tx, HT1080-NT tox)
CC1CCc2c(sc3ncn4c(SCC(=O)NCc5ccco5)nnc4c23)C1 (stereo unspecified)	none
N#C/C(=C\c1ccc([N+](=O)[O-])o1)c1nc2ccccc2[nH]1	KB-3-1 cytotox 13µM, HT1080 IDH1KD tx 5.8µM, HT1080-NT tox 5.8µM
CCOC(=O)C1=CC[C@H]2c3c(c4ccc(OC)cc4n3C)C(=O)C1N2S(=O)(=O)c1ccc(C)cc1	KB-V1 MDR tox inconclusive, KB-3-1 cytotox inconclusive, HT1080 IDH1KD tx inconclusive, HT1080-NT tox 18µM
CCOC(=O)CSc1ccc(-c2nc3cc(C)c(C)cc3[nH]2)cn1	none
CCCCOc1nnc(-c2ccc(OCC)cc2)c2ccccc12	none (no result: HT1080 IDH1KD tx, HT1080-NT tox)
CCn1c2ccccc2c2cc(NC(=O)c3ccc(=O)oc3)ccc21	HT1080 IDH1KD tx 29.1µM, HT1080-NT tox inconclusive
CC1CCCN(CCCNC(=O)c2ccc(NC(=O)C3=CSCCO3)cc2)C1 (stereo unspecified)	none
COc1cccc(CNC(=O)Cc2ccc(-n3c(=O)[nH]c4ccccc4c3=O)cc2)c1	KB-V1 MDR tox inconclusive, KB-3-1 cytotox 4.1µM, HT1080 IDH1KD tx inconclusive, HT1080-NT tox inconclusive
Oc1ccc(N=Nc2ccccc2)o1	HT1080 IDH1KD tx 23.1µM, HT1080-NT tox 16.4µM
COc1ccc(-c2nnc(SCC(=O)NCCc3ccc(OC)c(OC)c3)nc2-c2ccc(OC)cc2)cc1	none (no result: HT1080 IDH1KD tx, HT1080-NT tox)
O=C(N/N=C\c1ccccn1)c1ccccc1O	HT1080 IDH1KD tx inconclusive
CCOC(=O)c1c(C)[nH]c(C)c1S(=O)(=O)N1CCC(C(=O)NCc2ccc(F)cc2)CC1	none (no result: HT1080 IDH1KD tx, HT1080-NT tox)
COC(=O)C1=CN(c2ccc(F)cc2)C(N)=C(C#N)C1c1ccccc1 (stereo unspecified)	KB-V1 MDR tox inconclusive, KB-3-1 cytotox inconclusive, HT1080 IDH1KD tx inconclusive
